Results: PubChem BioAssay
The source made the active and inactive calls.

Assays:
[1] = tested on: Plasmodium falciparum Sir2 (PF13_0152, Sir2A); experiment: pfSir2 binders on small-molecule microarrays, primary screen, biochemical, small-molecule microarray, 635 nm fluorescence (AID 1098); conditions: small-molecule microarray binding, fluorescence 635 nm; higher = more signal;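 also: score merges spot fluorescence intensity with its signal-to-noise ratio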
[2] = small-molecule microarray binders of probe aDKK1, primary screen, biochemical, biotinylated probe, 635/667 nm fluorescence (AID 1099); conditions: higher = more signal;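 also: score merges 667nm spot fluorescence with signal to noise across triplicate slides; reference of the scale not given here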
[3] = small-molecule microarray binders of probe aCHRDL2, primary screen, biochemical, biotinylated probe, 635/667 nm fluorescence (AID 1100); conditions: higher = more signal
[4] = splicing luciferase reporter signal modulators, primary screen, spliceosome inhibition project, cell-based, HEK293, splice +/- reporter (AID 1101); conditions: luminescence, 24 h, higher = more signal, called active from +8 up or from −8 down;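 also: HEK293 cells carrying a splicing-competent luciferase reporter gene; test concentration not given here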
[5] = target: Fibroblast growth factor 10 (Homo sapiens) (UniProt O15520); experiment: FGF10 binders on small-molecule microarrays, primary screen, biochemical, small-molecule microarray, 635 nm fluorescence (AID 1102); conditions: FGF10 binding, fluorescence 635 nm, higher = more signal
Sequence of Fibroblast growth factor 10 (Homo sapiens) (O15520 whole entry, looked up): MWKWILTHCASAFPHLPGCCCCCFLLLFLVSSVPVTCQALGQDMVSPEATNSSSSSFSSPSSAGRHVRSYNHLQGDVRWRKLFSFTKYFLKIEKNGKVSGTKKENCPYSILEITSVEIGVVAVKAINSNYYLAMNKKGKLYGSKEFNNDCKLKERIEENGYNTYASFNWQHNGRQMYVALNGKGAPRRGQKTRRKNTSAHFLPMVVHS

[6] = tested on: glycogen synthase kinase-3 (GSK3A per assay name; protocol says GSK3B); experiment: GSK3 binders on small-molecule microarrays, primary screen, biochemical, small-molecule microarray, 635 nm fluorescence, GSK3A (AID 1103); conditions: small-molecule microarray binding, fluorescence 635 nm; higher = more signal; also: the record names both GSK3A and GSK3B
[7] = target: Epidermal growth factor receptor (Homo sapiens) (UniProt P00533); experiment: EGFR binders on small-molecule microarrays, primary screen, biochemical, small-molecule microarray, 635 nm fluorescence (AID 1104); conditions: EGFR binding, higher = more signal;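 also: score merges 667 nm emission intensity with spot signal to noise over triplicate slides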
Sequence of Epidermal growth factor receptor (Homo sapiens) (P00533 whole entry, looked up): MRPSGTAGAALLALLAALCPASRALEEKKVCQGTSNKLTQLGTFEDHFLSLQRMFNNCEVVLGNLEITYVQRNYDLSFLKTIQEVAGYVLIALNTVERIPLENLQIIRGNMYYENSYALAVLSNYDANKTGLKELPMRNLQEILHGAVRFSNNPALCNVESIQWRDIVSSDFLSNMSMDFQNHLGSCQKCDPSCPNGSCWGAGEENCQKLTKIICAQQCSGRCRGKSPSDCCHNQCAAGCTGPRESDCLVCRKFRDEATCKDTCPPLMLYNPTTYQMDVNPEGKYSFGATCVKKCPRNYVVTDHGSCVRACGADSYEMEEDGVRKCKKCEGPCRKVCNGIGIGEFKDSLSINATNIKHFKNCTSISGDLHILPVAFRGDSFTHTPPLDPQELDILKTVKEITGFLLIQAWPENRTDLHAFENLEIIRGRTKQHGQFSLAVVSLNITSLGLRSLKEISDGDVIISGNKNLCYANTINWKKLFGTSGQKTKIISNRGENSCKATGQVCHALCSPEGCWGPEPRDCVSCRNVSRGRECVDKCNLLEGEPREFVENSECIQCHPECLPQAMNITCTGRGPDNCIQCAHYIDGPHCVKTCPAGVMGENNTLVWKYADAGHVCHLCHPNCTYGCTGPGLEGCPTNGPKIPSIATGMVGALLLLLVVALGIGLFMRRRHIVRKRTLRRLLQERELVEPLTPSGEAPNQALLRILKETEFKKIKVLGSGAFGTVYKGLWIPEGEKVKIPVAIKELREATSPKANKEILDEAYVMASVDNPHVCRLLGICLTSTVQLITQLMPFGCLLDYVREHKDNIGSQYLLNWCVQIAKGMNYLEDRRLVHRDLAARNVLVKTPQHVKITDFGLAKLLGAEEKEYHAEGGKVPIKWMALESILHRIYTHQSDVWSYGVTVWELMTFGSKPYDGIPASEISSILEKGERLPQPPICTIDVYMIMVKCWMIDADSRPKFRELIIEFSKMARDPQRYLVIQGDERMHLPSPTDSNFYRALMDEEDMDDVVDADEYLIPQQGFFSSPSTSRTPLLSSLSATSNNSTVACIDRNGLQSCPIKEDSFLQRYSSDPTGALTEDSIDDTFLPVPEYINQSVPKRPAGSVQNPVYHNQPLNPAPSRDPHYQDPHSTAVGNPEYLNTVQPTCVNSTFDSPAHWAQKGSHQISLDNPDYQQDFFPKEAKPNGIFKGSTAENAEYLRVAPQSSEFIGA

[8] = target: Follistatin-related protein 3 (Homo sapiens) (UniProt O95633); experiment: FSTL3 binders on small-molecule microarrays, primary screen, biochemical, small-molecule microarray, 635 nm fluorescence (AID 1105); conditions: FSTL3 binding, higher = more signal;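 also: score merges emission near 667 nm and signal to noise per printed spot across three slides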
Sequence of Follistatin-related protein 3 (Homo sapiens) (O95633 whole entry, looked up): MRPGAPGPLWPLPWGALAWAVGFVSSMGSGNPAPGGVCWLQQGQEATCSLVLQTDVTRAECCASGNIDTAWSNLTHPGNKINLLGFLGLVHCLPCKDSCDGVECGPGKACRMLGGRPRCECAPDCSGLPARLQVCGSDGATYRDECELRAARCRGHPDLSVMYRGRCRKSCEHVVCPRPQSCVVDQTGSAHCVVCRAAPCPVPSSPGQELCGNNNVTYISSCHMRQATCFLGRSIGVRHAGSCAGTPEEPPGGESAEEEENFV

[9] = target: Dickkopf-related protein 1 (Homo sapiens) (UniProt O94907); experiment: DKK1 binders on small-molecule microarrays, primary screen, biochemical, small-molecule microarray, 635 nm fluorescence scan (AID 1106); conditions: DKK1 binding, higher = more signal;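 also: score merges emission near 667 nm with signal to noise over three replicate slides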
Sequence of Dickkopf-related protein 1 (Homo sapiens) (O94907 whole entry, looked up): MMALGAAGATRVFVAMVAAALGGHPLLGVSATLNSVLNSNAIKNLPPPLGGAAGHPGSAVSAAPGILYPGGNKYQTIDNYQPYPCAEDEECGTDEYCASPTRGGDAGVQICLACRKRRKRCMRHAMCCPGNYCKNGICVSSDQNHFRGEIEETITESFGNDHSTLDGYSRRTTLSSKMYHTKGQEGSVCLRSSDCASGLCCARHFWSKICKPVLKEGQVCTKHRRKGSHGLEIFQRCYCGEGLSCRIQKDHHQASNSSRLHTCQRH

[10] = tested on: Inhibin beta A chain (activin A); experiment: INHBA (activin A) binders on microarrays, primary screen, biochemical, small-molecule microarray, 635 nm fluorescence scan (AID 1107); conditions: small-molecule microarray binding, higher = more signal;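 also: mouse activin A protein probed at 4.33 µg/mL on printed slides; score merges bound-protein fluorescence near 667 nm with spot signal-to-noise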

Structure (SMILES)	composite z-score [1]	composite z-score [2]	composite z-score [3]	z-score [4]	composite z-score [5]	composite z-score [6]	composite z-score [7]	composite z-score [8]	composite z-score [9]	composite z-score [10]
C=CCN1C(=O)[C@@]2(O[C@@H](CCn3cc([C@H](O)c4ccccc4)nn3)[C@H]([Si](C)(C)c3ccc(OC)cc3)[C@H]2C)c2cc(NC(=O)c3ccc(OC)cc3)ccc21	0.185	0.041	0.143	-0.345 (inactive)	-0.0229	0.0579	-0.128	0.382	0.183	1.07
O=[N+]([O-])c1ccc(C[n+]2ccc(-c3ccc(CO)cc3)cc2)o1	1.2	-0.0024	0.192	-0.0885 (inactive)	0.527	0.213	0.224	1.45	0.253	1.86
Cc1ccccc1C(O)C1C=CC2C(=O)N(C)C(=O)C2N1Nc1ccc([N+](=O)[O-])cc1[N+](=O)[O-] (stereo not given)	0.878	0.647	0.831	-0.311 (inactive)	1.11	1.28	0.226	1.17	-0.53	0.648
CN(C)CCCN1C(=O)[C@@]2(Cc3ccccc31)c1ccccc1C(=O)N(Cc1ccccc1)[C@H]2c1ccc(CO)cc1	0.74	-0.152	0.113	-0.773 (inactive)	-0.622	0.54	-0.306	0.408	0.0366	0.799
COCCOC(=O)N1C(=O)[C@@]2(c3cc(C#CC4(O)CCCCCC4)ccc31)[C@H](C(=O)N1CCc3cc(OC)c(OC)cc3C1)[C@H]1C(=O)O[C@H](c3ccccc3)[C@H](c3ccccc3)N1[C@@H]2c1ccccc1OCCO	0.517	0.836	0.173	-0.461 (inactive)	0.96	1.3	0.887	1.42	1.69	0.701
CCCC[C@H]1OB(O)C[C@H]2C1=C(COc1ccccc1)Cn1c(=O)n(-c3ccccc3)c(=O)n12	0.918	-0.149	-0.387	0.142 (inactive)	0.926	0.61	0.283	1.01	0.203	0.54
O=C1N(CCS(=O)(=O)c2ccccc2)c2ccccc2[C@H]2OC(c3ccc(OCCCO)cc3)=N[C@@]12CCS(=O)(=O)c1ccccc1	1.31	1.59	1.16	-0.0214 (inactive)	1.35	1.31	0.736	1.31	0.9	1.29
C[C@H]1ON(c2ccccc2)[C@@H](c2ccccc2)[C@@H]1C(=O)N1C(=O)OC[C@@H]1c1ccccc1	0.0672	-0.138	-0.351	0.216 (inactive)	0.675	0.363	0.356	0.699	0.289	0.631
COCCOC(=O)N1C(=O)[C@@]2(c3cc(C#CCCO)ccc31)[C@H](C(=O)N1CCc3cc(OC)c(OC)cc3C1)[C@H]1C(=O)O[C@H](c3ccccc3)[C@H](c3ccccc3)N1[C@@H]2c1ccc(OCCO)cc1	1.19	0.125	-0.199	-0.575 (inactive)	1.37	1.2	0.846	1.4	0.609	0.0945
CC(C)C[C@H]1NC(=O)[C@H](C)NC(=O)[C@@]23C(=O)N[C@@H](Cc4ccccc4)C2[C@H](C)[C@@]2(C)O[C@H]2C3/C=C/C/C=C\CNC1=O (stereo not given in full)	0.0682	-0.597	-0.376	0.271 (inactive)	-0.148	-0.294	-0.0275	0.461	0.29	1.55
O=C(Nc1cc(Br)ccc1C(=O)NCc1cccc(O)c1)c1ccccc1	0.487	0.429	-0.339	-0.419 (inactive)	0.394	0.476	0.379	0.148	0.257	-0.0621
CC1CC/C=C\[C@H]2OC34C=CCN(c5ccc(Cl)cc5)C(=O)[C@H]3N(C(CO)C(C)C)C(=O)[C@]4(C)C2C(=O)O1 (stereo not given in full)	1.86	-0.0977	0.281	0.323 (inactive)	-0.0355	-0.364	-0.799	-0.786	-0.717	0.813
CCCCC(=C=CC[C@H](O)c1cccc(OCCO)c1)C[C@H](O)COCc1ccccc1	0.766	-0.31	-0.053	-0.992 (inactive)	0.688	-0.207	-0.572	-0.117	-0.627	0.58
CCCC=C(CCC)[C@@H](NC(=O)Cc1ccccc1)c1ccc(C(=O)OC)cc1	0.599	1.52	1.17	0.797 (inactive)	0.395	0.289	0.43	0.514	-0.285	1.26
CCCN1C(=O)[C@@H]2Cc3c([nH]c4ccccc34)[C@@H](c3cccc(O)c3)N2C1=O	0.292	-0.0726	-0.0794	1.08 (inactive)	0.415	0.718	0.578	0.493	1.14	0.275
COC(=O)[C@H]1N=C(c2ccc(OCCCO)cc2)O[C@H]1c1ccccc1CN=[N+]=[N-]	0.555	0.613	1.22	-0.0171 (inactive)	-0.418	-1.04	-0.771	-0.605	-1.56	0.635

Structure (SMILES)	composite z-score [1]	composite z-score [2]	composite z-score [3]	z-score [4]	composite z-score [5]	composite z-score [6]	composite z-score [7]	composite z-score [8]	composite z-score [9]	composite z-score [10]
CN(C)C(=O)[C@@]1(CCC(=O)OC(C)(C)C)N=C(c2ccc(OCCCO)cc2)O[C@H]1c1ccccc1N=[N+]=[N-]	1.33	0.813	0.837	0.101 (inactive)	1.46	0.253	0.334	1.4	0.648	0.707
CCCc1cc2c(n1Cc1ccc(OC)cc1)C(C)C1CN(C(=O)c3ccccc3)C(C)(C(=O)OC)C21 (stereo not given)	0.862	1.27	1.59	-1.94 (inactive)	0.303	0.482	-0.409	0.324	-1.71	1.43
C=C(CCCC)/C(=C/C[C@H](OC(=O)c1ccncc1)c1ccc(CO)o1)c1cc(C(=O)OC)ccc1OC	1.21	0.0946	-0.125	0.84 (inactive)	0.565	1.26	0.356	0.928	0.575	0.554
COc1ccc([Si](C)(C)[C@@H]2[C@@H](CC(=O)N(CCO)Cc3ccccc3)O[C@]3(C(=O)N(C)c4c(Br)cc(C)cc43)[C@H]2C)cc1	0.717	-0.298	-0.237	-1.92 (inactive)	1.1	-0.27	0.729	1.09	0.834	1.02
C[N+](C)(C)CCCC[C@@H]1NC(=O)[C@@H]2C[C@H](C(=O)O)[C@H](c3cccc(OCCO)c3)N2C1=O	1.53	-0.066	0.667	-0.11 (inactive)	0.11	-0.144	-0.188	-0.492	0.503	0.146
CC(C)C[C@@H]1NC(=O)[C@@H]2C[C@H](C(=O)NCCCC[N+](C)(C)C)[C@H](c3cccc(OCCO)c3)N2C1=O	1.66	-0.184	-0.103	-0.44 (inactive)	0.59	0.914	0.357	1.31	1.95	0.88
COC(=O)[C@@]1(Cc2ccccc2)[C@H]2c3cc(C(=O)N(C)C)n(Cc4ccc(O)c(OC)c4)c3C[C@H]2CN1C(=O)c1ccccc1	1.37	0.722	0.295	-6.3 (inactive)	-0.27	0.255	-0.34	0.764	-0.65	0.637
COC(=O)C(CC#Cc1ccc2c(c1)[C@]1(C(=O)N2)[C@H](c2ccccc2OCCO)N2[C@H](c3ccccc3)[C@H](c3ccccc3)OC(=O)[C@H]2[C@@H]1C(=O)Nc1nc2ccccc2s1)C(=O)OC	1.21	-0.0226	-0.0159	-0.333 (inactive)	1.3	1.21	0.312	0.806	0.171	0.245
COc1cc2c(cc1OC)CN(C(=O)[C@@H]1[C@H]3C(=O)O[C@H](c4ccccc4)[C@H](c4ccccc4)N3[C@H](c3ccc(O)cc3)[C@@]13C(=O)Nc1ccc(C#CCNC(N)=O)cc13)CC2	0.55	-0.053	0.0095	-0.256 (inactive)	0.641	-0.566	0.0967	0.694	-0.162	0.849
C[C@@H]1ON(c2ccccc2)[C@H](c2ccccc2)[C@H]1C(=O)N1C(=O)OC[C@H]1Cc1ccccc1	0.342	-0.327	-0.503	-0.34 (inactive)	0.423	0.149	0.569	0.697	0.471	0.106
COCCOC(=O)N1C(=O)[C@@]2(c3cc(C#CCC(C(=O)OC)C(=O)OC)ccc31)[C@H](c1ccc(OCCO)cc1)N1[C@H](c3ccccc3)[C@H](c3ccccc3)OC(=O)[C@H]1[C@@H]2C(N)=O	1.46	0.0751	0.443	-1.6 (inactive)	1.1	1.24	0.603	1.26	0.57	0.324
COc1ccc(C(=O)Nc2ccc(CN3C(=O)[C@@]4(O[C@@H](CC(=O)N5Cc6ccccc6C[C@H]5CO)[C@H]([Si](C)(C)c5ccc(OC)cc5)[C@H]4C)c4ccccc43)cc2)cc1	1.33	-0.351	-0.342	-1.29 (inactive)	1.01	0.81	1.05	1.19	0.628	0.673
CCCCC=C[C@@H](NC(=O)CCc1ccccc1)c1ccccc1	0.956	0.401	-0.0262	11.9 (active)	0.919	0.869	0.51	0.188	0.248	0.724
CC(C)C(CO)N1C(=O)[C@@H]2[C@H]3C(=O)OCC=C[C@H]3OC23C=CCN(Cn2nnc4ccccc42)C(=O)[C@@H]13 (stereo not given in full)	0.335	-0.374	0.465	0.184 (inactive)	-0.777	-1.05	-0.851	-1.41	-1.18	-1.33
CC(C)C[C@@H]1NC(=O)[C@@]23C(=O)N[C@@H](Cc4ccccc4)C2[C@H](C)[C@@]2(C)O[C@H]2C3/C=C/C/C=C\CNC(=O)[C@@H]2CCCN2C1=O (stereo not given in full)	0.324	-0.277	-0.719	-0.358 (inactive)	0.0165	-0.623	0.0731	0.361	0.534	1.42
Cc1ccc(S[C@]2(C(=O)O)CC(=O)N(C3CCCCC3)[C@@H]2c2ccc(CO)cc2)cc1	1.37	-0.0047	0.571	0.134 (inactive)	-0.256	0.739	-0.172	-0.365	0.234	0.378
